Screening results deposited in PubChem by National Center for Advancing Translational Sciences (NCATS).
HT1080 IDH1KD tx: qHTS for induction of synthetic lethality in tumor cells producing 2HG: qHTS for the HT-1080-IDH1KD cell line. HT-1080 IDH1 knockdown viability, ATP luminescence, 48 h. Potency, µM (titrated, usually from 46.1 µM), without a hit: at the top dose activity, negative = toxicity, actives largely listed as cytotoxic. hit rate 2% among 360,000. AID 686971, 2013;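 also: 0% = DMSO wells and -100% = cell-free medium wells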
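Luminescent ATP read-out (CellTiter-Glo, 10 min at room temperature) after 48 h compound exposure at 37 °C gave viability of IDH1-knockdown HT-1080 cells. Activity was normalised to DMSO and cell-free wells, then fitted as concentration-response curves.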
TDP1 cell noCPT: qHTS for Inhibitors of human tyrosyl-DNA phosphodiesterase 1 (TDP1): qHTS in cells in absence of CPT; DT40 Tdp1-/- hTDP1 cells, no CPT, ATP luminescence, 48 h; AID 686978, 2013; hit rate 15% among 420,000; Potency, µM (titrated, usually from 46.2 µM), without a hit: at the top dose activity change, negative = growth inhibition, usual class: inhibitors; also: % is scaled to controls: 0 for no effect and ±100 for the full control effect; nearly all actives have a fitted effect of over 55% in size
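DT40 Tdp1-/-;hTDP1 cells, no CPT (DMSO vehicle only), 400 cells/well; compounds pin-transferred; ≥48 hr, 37 °C; CellTiter-Glo 30 min RT dark, luminescence read.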
HepG2 viability: qHTS for Inhibitors of TGF-b: Cytotox Counterscreen; HepG2 CAGA-GFP viability, ATP luminescence, 18 h; Potency, µM (doses to about 46.1 µM), for the others: at the highest dose activity change, negative = cytotoxicity, actives largely listed as cytotoxic; hit rate 0.76% among 410,000; AID 588856, 2011
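CellTiter-Glo luminescence gave cytotoxicity after 18 hours at 37 degrees C. The cells were HepG2 CAGA-GFP in 1% FBS DMEM, stimulated with 500 pg/mL TGF-beta after compound addition. %Activity was normalised to no-cell wells (complete cell-killing) and DMSO (no toxicity), and curves were fitted and classified.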
HT1080NT lethal: qHTS for induction of synthetic lethality in tumor cells producing 2HG: qHTS for the HT-1080-NT fibrosarcoma cell line | AID 686970, 2013 | Potency, µM (doses to about 46.1 µM), for inactives: top-dose activity, negative = less viability, hits mostly cytotoxic | hit rate 1.6% among 360,000 | HT-1080-NT fibrosarcoma viability, CellTiter-Glo ATP luminescence, 48 h;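 also: NT is the 2HG producing partner of a matched IDH1 knockdown line; 0% = DMSO-treated cells and -100% = media-only wells without cells; nearly all actives have a fitted effect of over 55% in size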
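Read-out is CellTiter-Glo luminescence after 10 minutes at room temperature, following 48 hours' compound treatment of HT-1080-NT cells (750 cells/well, RPMI, 5% FBS, 37 degrees C).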
TGFb SMAD3 inh: qHTS for Inhibitors of TGF-b | hit rate 1.2% among 410,000 | Potency, µM (doses to about 46.1 µM), without a hit: at the top dose activity, negative = inhibition, usual class: inhibitors | HepG2 CAGA-GFP TGF-b/SMAD3 reporter, GFP fluorescence, 18 h; TGF-beta stimulated, 500 pg/mL final | AID 588855, 2011; also: % is scaled to controls: 0 for no effect and ±100 for the full control effect; nearly all actives have a fitted effect of over 65% in size
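TGF-beta reporter screen: HEPG2 CAGA-GFP, 1% FBS, 500 pg/mL TGF-beta final, 18 h; per-cell GFP summed per well; curves fitted and categorized by class.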
TDP1 cell CPT: qHTS for Inhibitors of human tyrosyl-DNA phosphodiesterase 1 (TDP1): qHTS in cells in presence of CPT; hit rate 12% among 420,000; chicken DT40 Tdp1-/-;hTDP1 cells + 20 nM CPT, ATP luminescence, 48 h; Potency, µM (top dose mostly 46.2 µM), for inactives: top-dose activity change, negative = growth inhibition, most hits filed as inhibitors; also: % is scaled to controls: 0 for no effect and ±100 for the full control effect; nearly all actives have a fitted effect of over 55% in size
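Chicken DT40 Tdp1-/- cells complemented with human TDP1, 400 cells/well, exposed to compounds plus 20 nM camptothecin for at least 48 h at 37 C; viability read as ATP content by CellTiter-Glo luminescence.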
* marks the source's active call; other numbers are inactive results; [ ] = another dose, or the depositor's remark. The list is not random: actives were taken first. Their share in the collection is about 17%. Calls follow the shape of the dose curve; as a rule, active = well fitted curve in the direction sought with a large enough effect; inconclusive = small, poorly fitted or top-dose-only effect, or another doubt; inactive = no such curve, though single readings can be large; an effect the other way counts as inactive or inconclusive. Potency is read from the fitted curve at half-maximal effect.

Results for Cc1ccc(C)c(NC(=O)CN2C(=O)C3(SCC(=O)N3c3ccc(C)c(C)c3)c3ccccc32)c1 (configuration not stated) ?
TDP1 cell noCPT: 18.4µM*; HepG2 viability: -2.9%; TGFb SMAD3 inh: -0.5%; TDP1 cell CPT: inconclusive

How did CCOc1cc(-c2cc(-c3ccc(N)cc3)nc(N)c2C#N)ccc1O do in these assays?
HT1080 IDH1KD tx: inconclusive; TDP1 cell noCPT: 18.4µM*; HepG2 viability: -10.0%; HT1080NT lethal: inconclusive; TGFb SMAD3 inh: inconclusive; TDP1 cell CPT: 14.6µM*

Results for O=C(NC1CCCC1)c1ccc2c(=O)n(Cc3ccccc3)c(SCc3cccc(F)c3)nc2c1 ?
TDP1 cell noCPT: inconclusive; HepG2 viability: -30.4%; TGFb SMAD3 inh: 12.1%; TDP1 cell CPT: -27.0%

How did CCOC(=O)[C@H]1[C@H]2COc3ccc(Br)cc3[C@@H]2N2C(=O)CN(Cc3ccc(F)cc3)C(=O)[C@@]12C do in these assays?
HT1080 IDH1KD tx: 1.1%; TDP1 cell noCPT: 20.6µM*; HepG2 viability: -4.2%; HT1080NT lethal: 4.7%; TGFb SMAD3 inh: inconclusive; TDP1 cell CPT: inconclusive

Results for CCOC(=O)C1CCC(CN(Cc2ccc(Cl)cc2)S(=O)(=O)c2cc(Cl)cc(Cl)c2)CC1 (configuration not stated) ?
TDP1 cell noCPT: 10.3µM*; HepG2 viability: 1.1%; TGFb SMAD3 inh: 22.3%; TDP1 cell CPT: 20.6µM*

How did O=C(c1ccc(N2C(=O)CCC2=O)cc1)N1CCCSC1=Nc1ccccc1 do in these assays?
HT1080 IDH1KD tx: -0.2%; TDP1 cell noCPT: inconclusive; HepG2 viability: -5.4%; HT1080NT lethal: 10.0%; TGFb SMAD3 inh: -9.5%; TDP1 cell CPT: -7.7%

Results for CNCCN(C)c1nc(-c2cccs2)nc2ccccc12 ?
HT1080 IDH1KD tx: inconclusive; TDP1 cell noCPT: 22.4µM*; HT1080NT lethal: inconclusive; TDP1 cell CPT: inconclusive

What do the screens show for `Cc1ccc(OCCCC(=O)NNC(=O)c2ccccn2)cc1`?
HT1080 IDH1KD tx: inconclusive; TDP1 cell noCPT: 5.8µM*; HepG2 viability: -21.4%; HT1080NT lethal: 2.1%; TGFb SMAD3 inh: -14.8%; TDP1 cell CPT: 6.51µM*

Results for O=c1[nH]cccc1-c1nc2ccccc2n1Cc1ccccc1F ?
HT1080 IDH1KD tx: 3.3%; TDP1 cell noCPT: 29.1µM*; HepG2 viability: -0.6%; HT1080NT lethal: 10.5%; TGFb SMAD3 inh: 8.8%; TDP1 cell CPT: 20.6µM*

How did CC1CC=CC2C1C(=O)N(Cc1ccccc1)C2c1ccc2ccccc2c1C=Cc1ccccc1 (configuration not stated) do in these assays?
HepG2 viability: -2.3%; TGFb SMAD3 inh: 5.8%

Results for Oc1[nH]c2ccc(Br)cc2c1N=NC(=S)NCC1CCCO1 (configuration not stated) ?
HT1080 IDH1KD tx: -12.4%; TDP1 cell noCPT: inconclusive; HepG2 viability: 0.5%; HT1080NT lethal: -15.4%; TGFb SMAD3 inh: -3.9%; TDP1 cell CPT: inconclusive

How did Cc1cc(Nc2c(C)n(C)n(-c3ccccc3)c2=O)c2ccccc2n1 do in these assays?
HT1080 IDH1KD tx: 9.8%; TDP1 cell noCPT: -4.4%; HepG2 viability: 7.7%; HT1080NT lethal: 8.4%; TGFb SMAD3 inh: 8.3%; TDP1 cell CPT: 1.8%

What do the screens show for `CCc1cccc(CC)c1-n1c(SCC(=O)N2CCc3ccccc3C2)nnc1-c1cccnc1`?
HT1080 IDH1KD tx: inconclusive; TDP1 cell noCPT: 23.1µM*; HepG2 viability: 4.1%; HT1080NT lethal: inconclusive; TGFb SMAD3 inh: -8.0%; TDP1 cell CPT: 18.4µM*

How did Cc1ccc2nc(C)cc(Nc3ccc4c(c3)OCCO4)c2c1 do in these assays?
HT1080 IDH1KD tx: inconclusive; TDP1 cell noCPT: 12.6µM*; HepG2 viability: -21.8%; HT1080NT lethal: inconclusive; TGFb SMAD3 inh: inconclusive; TDP1 cell CPT: 22.4µM*

How did CC(C)CCNC(=O)c1ccc2c(c1)N(Cc1cccc(Cl)c1)C(=O)c1ccccc1S2 do in these assays?
TDP1 cell noCPT: 20.6µM*; HepG2 viability: -13.3%; TGFb SMAD3 inh: -16.0%; TDP1 cell CPT: inconclusive

How did CC(C)NC(=S)N/N=C/C1=CCC2CC1C2(C)C (configuration not stated) do in these assays?
HT1080 IDH1KD tx: 3.2%; TDP1 cell noCPT: inconclusive; HepG2 viability: -31.0%; HT1080NT lethal: 14.1%; TGFb SMAD3 inh: inconclusive; TDP1 cell CPT: inconclusive

How did CCOc1cc2c(cc1OCC)C(CC(=O)OC)N(C(=O)Nc1cc(C)cc(C)c1)CC2 (configuration not stated) do in these assays?
TDP1 cell noCPT: -27.1%; HepG2 viability: -0.4%; TGFb SMAD3 inh: 2.8%; TDP1 cell CPT: -17.6%

What do the screens show for `CCOc1ccc(C(=O)c2cn(CC(=O)Nc3ccc(Cl)cc3)c3cc4c(cc3c2=O)OCCO4)cc1`?
TDP1 cell noCPT: 6.51µM*; HepG2 viability: -9.8%; TGFb SMAD3 inh: -16.7%; TDP1 cell CPT: inconclusive

What do the screens show for `COCCN1C(=O)c2ccccc2C1c1nnnn1Cc1ccccc1` (configuration not stated)?
HT1080 IDH1KD tx: 4.6%; TDP1 cell noCPT: -9.6%; HT1080NT lethal: 7.0%; TDP1 cell CPT: -11.2%

How did Cc1[nH]c(-c2ccc(F)cc2)cc1C(=O)N1CCN(c2ccccc2F)CC1 do in these assays?
HT1080 IDH1KD tx: inconclusive; TDP1 cell noCPT: inconclusive; HepG2 viability: -43.3%; HT1080NT lethal: inconclusive; TGFb SMAD3 inh: inconclusive; TDP1 cell CPT: inconclusive

What do the screens show for `COC(=O)C1=C(N)Oc2cc(C)[nH]c(=O)c2C1c1cccnc1` (configuration not stated)?
HT1080 IDH1KD tx: 1.5%; TDP1 cell noCPT: -22.3%; HepG2 viability: -23.3%; HT1080NT lethal: -2.0%; TGFb SMAD3 inh: 5.0%; TDP1 cell CPT: -5.0%
